AmpC inh no detg = qHTS Inhibitors of AmpC Beta-Lactamase (assay without detergent); P00811; AmpC nitrocefin hydrolysis, absorbance 480 nm, 0.0001% Triton; Potency, µM (doses to about 57.1 µM), for the others: at the top dose activity change, negative = inhibition, most hits filed as inhibitors; 330,000 compounds, 0.52% hits;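 further: plate controls were no compound for no effect and no enzyme for full effect; nearly all actives have a fitted effect of over 20% in size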
Target sequence (P00811 whole entry, looked up): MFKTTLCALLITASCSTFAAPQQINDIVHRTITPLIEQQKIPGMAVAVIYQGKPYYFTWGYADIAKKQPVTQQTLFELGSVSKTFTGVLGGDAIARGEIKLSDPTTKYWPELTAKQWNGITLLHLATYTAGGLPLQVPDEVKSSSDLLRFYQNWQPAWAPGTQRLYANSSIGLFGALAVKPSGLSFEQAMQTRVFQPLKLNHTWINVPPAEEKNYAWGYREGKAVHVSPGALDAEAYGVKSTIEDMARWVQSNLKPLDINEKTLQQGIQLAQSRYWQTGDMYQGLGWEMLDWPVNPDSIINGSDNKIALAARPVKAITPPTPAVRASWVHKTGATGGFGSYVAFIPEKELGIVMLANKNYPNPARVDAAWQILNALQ
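20 mM phosphate pH 7.0 + 0.01% (detergent screen) or 0.0001% Triton X-100; 5.3 nM AmpC reagent; cpd preinc 15 min RT; nitrocefin (800 uM stock) to start; A480 q20 s × 4 min; Activity was normalised to no-enzyme and no-compound control wells.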
Pf growth 48h = Primary qHTS for delayed death inhibitors of the malarial parasite plastid, 48 hour incubation; P. falciparum luciferase growth in erythrocytes, 48 h; Potency, µM (doses to about 28.7 µM), inactives show at the highest dose activity change, negative = inhibition, hits mostly inhibitors; 310,000 compounds, 5.9% hits; further: on the % scale 0 is the no-effect control and ±100 the full control effect
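Cell-based growth assay: transgenic P. falciparum expressing firefly luciferase, cultured in red cells within RPMI 1640 containing 0.5% w/v Albumax, 24 mM bicarbonate and gentamycin. A drop in luciferase activity indicates inhibition.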
Sm TGR inh = qHTS Assay for the Inhibitors of Schistosoma Mansoni Peroxiredoxins | Schistosoma mansoni thioredoxin glutathione reductase (TGR), Q962Y6 | purified TGR, DTNB reduction, TNB absorbance 405 nm | Potency, µM (highest dose often 114 µM), inactives show at the top dose activity change, negative = inhibition, actives largely listed as inhibitors | 360,000 compounds, 3% hits | AID 485364, 2010; further: on the % scale 0 is the no-effect control and ±100 the full control effect; nearly all actives have a fitted effect of over 60% in size
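TGR 20 nM + NADPH 100 uM (dispensed conc.), cpd preinc 15 min RT; start with NADPH (500 uM addition) then DTNB (15 mM addition). Kinetic TNB absorbance, 405 nm filter. Four-parameter Hill fit across titration.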
Pf growth 96h = Primary qHTS for delayed death inhibitors of the malarial parasite plastid, 96 hour incubation. 320,000 compounds, 6.9% hits. P. falciparum luciferase reporter growth, 96 h. AID 504834, 2011. Potency, µM (titrated, usually from 28.7 µM), without a hit: at the top dose activity change, negative = inhibition, usual class: inhibitors; further: on the % scale 0 is the no-effect control and ±100 the full control effect
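Parasite growth measured via integrated firefly luciferase reporter in P. falciparum. Infected erythrocytes at 2% hematocrit, 0.05% parasitemia final were treated 96 hours at 37 C under 5% CO2, and luminescence was read.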
AmpC detergent = qHTS Inhibitors of AmpC Beta-Lactamase (assay with detergent); AmpC hydrolysis of nitrocefin, absorbance 480 nm, 0.01% Triton; Potency, µM (series often up to 114 µM), inactives show at the top dose activity change, negative = inhibition, actives largely listed as inhibitors; 370,000 compounds, 0.041% hits;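 further: 0% = no-compound wells and -100% = no-enzyme wells; nearly all actives have a fitted effect of over 25% in size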
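20 mM phosphate pH 7.0 + 0.01% (detergent screen) or 0.0001% Triton X-100; 5.3 nM AmpC reagent; cpd preinc 15 min RT; nitrocefin (800 uM stock) to start; A480 q20 s × 4 min; Activity was normalised to no-enzyme and no-compound control wells.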
SARS PLpro yeast = qHTS of Yeast-based Assay for SARS-CoV PLP. 330,000 compounds, 0.19% hits. AID 485353, 2010. S. cerevisiae expressing SARS-CoV PLpro, growth rescue. Potency, µM (titrated, usually from 32.9 µM), for inactives: at the top dose activity, positive = growth rescue, actives largely listed as activators; calls by dose curve; further: 0% is about no effect; nearly all actives have a fitted effect of over 55% in size
* hit, by the source's call; ? = inconclusive; . = no result shown; [ ] = remark or other dose. Most compounds without a hit are left out; they make up all but 12% or so of the library. Unless noted, the call rests on the fitted dose curve; in most records, active means well fitted curve in the direction sought with a large enough effect; inconclusive means small, poorly fitted or top-dose-only effect, or another doubt; inactive means no such curve, though single readings can be large; an effect the other way counts as inactive or inconclusive. Potency means the concentration at half of the fitted maximal effect.

SMILES	AmpC inh no detg	Pf growth 48h	Sm TGR inh	Pf growth 96h	AmpC detergent	SARS PLpro yeast
COc1ccc(C(=O)N(CCc2ccccc2)Cc2ccccc2)cc1S(=O)(=O)N1CCOCC1	219%	?	-2%	8.3µM*	?	7%
OC(COc1ccc(CN2CCCCO2)cc1)CN1CCCCC1 (configuration not stated)	9%	?	0%	12µM*	4%	-1%
CCCCOCCCNc1ncnc2c1[nH]c1ccccc12	-33%	7.4µM*	1%	.	0%	-9%
Cc1ccc(Cl)cc1Nc1nc(-c2sc(NC(=O)c3cccc(Cl)c3)nc2C)cs1	-55%	?	3%	?	-4%	-2%
C#CCOCCOCCOCCNc1nc(N2CCN(C(=O)Cn3cc(CCCN=C(N)N)nn3)CC2)nc(N2CCN(C(=O)[C@H](CCCCN)n3cc(CCC(=O)O)nn3)CC2)n1	30%	-25%	-7%	?	-10%	1%
O=C(N/N=C/c1ccccc1)c1ccco1	-3%	76%	4%	40%	-13%	-2%
O=C(Nc1c(C(=O)N2CCCCC2)cnn1-c1ccccc1)c1ccccc1F	9%	-6%	3%	?	3%	1%
Cc1ccc(-c2c[n+](CC(=O)Nc3ccccc3C)c3n2CCC3)cc1	2%	?	10%	6.6µM*	-11%	0%
COc1cccc(-c2nc(SCC(=O)Nc3ccc4c(c3)OCCO4)c(-c3ccc(C)cc3)[nH]2)c1	.	.	0%	.	-3%	.
Oc1ccc(NC(=S)N=Nc2c(O)[nH]c3ccc(Br)cc23)cc1	18µM*	?	-9%	58%	2%	1%
COc1ccc(N2C(=O)c3ccccc3S2(=O)=O)cc1	-11%	2.9µM*	-2%	46%	-2%	2%
Cc1ccc2[nH]c(=O)c(CN(Cc3nnnn3C3CCCC3)C3CCCCC3)cc2c1	-20%	1%	0%	.	-16%	1%
Cc1cc(C)cc(N2C(=O)c3nccnc3C2=O)c1	-4%	13%	-7%	12µM*	-4%	-7%
CCCS(=O)(=O)N1CCCC(C(=O)NCCN(CC)c2ccccc2)C1 (configuration not stated)	32%	?	-4%	13µM*	2%	-1%
O=C1CCC(C(=O)N2CCc3ccccc3C2)CN1CCCN1CCOCC1 (configuration not stated)	-3%	-12%	-25%	?	3%	-4%
CCN1CCN(C(=O)CN(CC)S(=O)(=O)c2ccc(F)cc2)CC1	-10%	-7%	0%	3.3µM*	-9%	-4%
CC(C)c1ccc(NC(=O)C2C3C=CC4(O3)C2C(=O)N(CCCN2CCOCC2)C4C(=O)NC2CCCCC2)cc1 (configuration not stated)	26%	-17%	2%	15%	-2%	2%
COc1ccc(CCNC(=O)Cc2c(C)c3cc4c(C(C)(C)C)coc4c(C)c3oc2=O)cc1	.	.	3%	.	17%	.
COc1cccc(CN(CC2CCCO2)S(=O)(=O)c2ccc(S(=O)(=O)N(C)C)cc2)c1 (configuration not stated)	41%	-20%	6%	.	0%	19%
CCOc1ccc(C(=O)NCCc2csc(-c3ccc(C(F)(F)F)cc3)n2)cc1OCC	.	.	9%	.	2%	.
Cc1ccc(CNC(=O)C2CCN(c3ncnc4c3nc3n4CCCCC3)CC2)cc1	.	.	-1%	.	12%	.
CCS(=O)(=O)N1CC(=O)N(c2ccccc2C)C(C)(C(=O)NC2CCCCC2)C1 (configuration not stated)	.	.	2%	.	1%	.
Cc1cccc(Cn2nc(-n3cccc3)c3c(C)cc(C)nc32)c1	-6%	0%	-1%	?	?	-4%
COc1ccc(S(=O)(=O)N2CCN(S(=O)(=O)c3ccc(C(F)(F)F)cc3)CC2)cc1C	-1%	1%	-31%	12µM*	2%	1%
CCC(C(=O)NC1CCCC1)N(C(=O)c1snc(C(N)=O)c1N)c1ccc(C)cc1C (configuration not stated)	-5%	?	-15%	?	-8%	2%
SMILES	AmpC inh no detg	Pf growth 48h	Sm TGR inh	Pf growth 96h	AmpC detergent	SARS PLpro yeast
COc1cccc(NC(=O)CSc2nc3c(sc4ccccc43)c(=O)n2CCCN2CCCC2)c1	102%	10µM*	-3%	20%	0%	?
CC(=O)c1cccc(NC(=O)C(Sc2ncnc3ccccc23)c2ccccc2)c1 (configuration not stated)	72%	12µM*	2%	4.7µM*	1%	25%
Cc1cccc(NC(=S)NNC(=O)c2cccc([N+](=O)[O-])c2)c1	-47%	64%	0%	?	-7%	0%
Cc1ncsc1C(=O)NCc1ccc(N2CCCC2=O)cc1	3%	.	3%[11.4 µM]	4.7µM*	-8%	4%
Cc1ccc(Nc2sc(C(=O)c3ccccc3)c(N)c2C(=O)NC(C)C)cc1	.	.	32µM*	.	8%	.
Cc1cccc(OCc2nnc(SCCC(=O)O)n2-c2ccccc2)c1	-10%	29%	79µM*	?	?	2%
Nc1ccc(O)c([N+](=O)[O-])c1	-10%	11%	-4%	?	1%	-4%
CCOC(=O)c1sc(NC(=O)CSc2nc(C)cc(-c3ccccc3)n2)c(C#N)c1C	-30%	5%	1%	41%	-13%	-8%
Clc1ccc(C[n+]2c(-c3ccccc3)cc(-c3ccccc3)cc2-c2ccccc2)cc1	84%	0.37µM*	-22%	0.33µM*	-6%	-4%
O=C1OC(CN2CCOCC2)CN1N=Cc1ccc([N+](=O)[O-])o1 (configuration not stated)	-3%	13µM*	-32%	?	?	.
COc1ccc(-n2nc(C(=O)NCC(=O)NCC3CCCO3)c3ccccc3c2=O)cc1Cl (configuration not stated)	105%	?	2%	?	-7%	1%
CC1C/C(=N/N=C2/NC(=O)CS2)CC(C)(C)C1 (configuration not stated)	-18%	-12%	-2%	10µM*	-6%	-6%
O=C(CCCC(=O)OCC(=O)c1ccc(Cl)cc1Cl)Nc1cc(C(F)(F)F)ccc1Cl	-21%	25%	89µM*	0%	-3%	3%
CCc1ccc(CNC(=O)c2ccc(Cn3c(=O)c4cccn4c4cccnc43)cc2)cc1	.	.	3%	.	1%	.
COc1cccc(C2C(C#N)=C(N)SC(c3ccccc3)C2[N+](=O)[O-])c1 (configuration not stated)	-13%	10µM*	0%	19%	7%	0%

Compound activity from PubChem.
